High-throughput results (PubChem BioAssay)
Giardia FBPA inh: blocks Giardia fructose-bisphosphate aldolase activity; 290,000 compounds, 0.71% hits; AID 2451; A8B2U2; purified Giardia FBPA; Potency, µM (highest dose often 59.6 µM), inactives show at the highest dose activity, negative = inhibition, hits mostly inhibitors; also: potency is read from the fitted curve at half-maximal effect; nearly all actives have a fitted effect of over 55% in size
Target sequence (A8B2U2 whole entry, looked up): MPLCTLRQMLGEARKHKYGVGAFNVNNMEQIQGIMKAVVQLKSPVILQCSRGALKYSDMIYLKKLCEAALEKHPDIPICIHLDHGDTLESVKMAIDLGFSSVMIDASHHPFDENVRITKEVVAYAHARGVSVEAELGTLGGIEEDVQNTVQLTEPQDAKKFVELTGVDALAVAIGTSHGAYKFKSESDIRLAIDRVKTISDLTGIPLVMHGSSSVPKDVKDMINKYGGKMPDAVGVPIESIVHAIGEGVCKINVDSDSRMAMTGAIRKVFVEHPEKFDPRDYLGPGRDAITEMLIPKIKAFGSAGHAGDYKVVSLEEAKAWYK
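40 nM FBPA preincubated 10 min at RT with compound (up to 57.5 uM final), then substrate plus GAPDH/TPI/NAD/arsenate coupling and diaphorase/resazurin added. Fluorescence read after 20 min at RT, 525/598 nm.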
HCMV antiviral: inhibitors of human cytomegalovirus; HFF cells, HCMV-luciferase reporter, 72 h; active compounds read low; activity change, negative = inhibition, % at 57.5 µM; 410,000 compounds, 4.5% hits; AID 1259415; in the data active = activity change below about -60%; inconclusive = no clear call, values can overlap the other calls; inactive = above about -39%
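Luciferase read-out from HCMV-luciferase-infected HFFs (MOI 1 PFU/cell) 72 h post infection at 37C; compounds added after 16 h cell attachment; activity normalized between buffer-only basal and Salinomycin (10uM) inhibitor controls.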
HCV inh: HCV inhibition; Huh7.5.1 HCVcc-Cre infection, luciferase reporter, 44 h; Potency, µM (highest dose often 41.8 µM), for the others: at the highest dose activity change, negative = inhibition, hits mostly inhibitors; 340,000 compounds, 3.4% hits; AID 651820; also: potency is read from the fitted curve at half-maximal effect
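1,000 cells/well; 4 h culture; + compound; + HCVcc-Cre (~0.5 moi); 44 h; luciferase substrate, RT 15 min; read 15 sec.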
VACV Venus inh: vaccinia inhibition (Venus reporter). Vaccinia virus Venus reporter expression, fluorescence. Potency, µM (doses to about 36.5 µM), for the others: top-dose activity change, negative = inhibition, hits mostly inhibitors. 330,000 compounds, 0.46% hits. AID 720580; calls by dose curve; tested in A549 cells; also: potency is read from the fitted curve at half-maximal effect; nearly all actives have a fitted effect of over 30% in size
FMDV inh: foot and mouth disease virus antiviral activity. FMDV antiviral cell-based qHTS. Potency, µM (series often up to 57.9 µM), for inactives: at the highest dose activity change, negative = inhibition, most hits filed as inhibitors. 410,000 compounds, 1.2% hits. AID 1159524; calls by dose curve; tested in HEK293T cells; also: read-out not given here; potency is read from the fitted curve at half-maximal effect; nearly all actives have a fitted effect of over 45% in size
Vaccinia mCherry: vaccinia inhibition (mCherry reporter); Vaccinia virus mCherry reporter infection, fluorescence; Potency, µM (titrated, usually from 36.5 µM), inactives show at the top dose activity change, negative = inhibition, hits mostly inhibitors; 310,000 compounds, 0.63% hits; calls by dose curve; tested in A549 cells; also: potency is read from the fitted curve at half-maximal effect; nearly all actives have a fitted effect of over 35% in size
* marks the source's active call; other numbers are inactive results; i = inactive; ? = inconclusive; nt = no result given; [ ] = remark or other dose. Most compounds without a hit are left out; they make up all but 7.5% or so of the library. Unless noted, calls follow the shape of the dose curve; as a rule, active = well fitted curve in the direction sought with a large enough effect; inconclusive = small, poorly fitted or top-dose-only effect, or another doubt; inactive = no such curve, though single readings can be large; an effect the other way counts as inactive or inconclusive. % is scaled to controls: 0 for no effect and ±100 for the full control effect.

SMILES	Giardia FBPA inh	HCMV antiviral	HCV inh	VACV Venus inh	FMDV inh	Vaccinia mCherry
Cc1ccc(S(=O)(=O)N(Cc2ccc(Cl)cc2)c2ccccc2C(=O)NCc2ccco2)cc1	0%	?	?	-28%	-2%	i
c1cncc(-c2cc(NCc3cccs3)ncn2)c1	3%	nt	nt	nt	10%	nt
O=C1c2cc(F)ccc2-n2c1nc1ccccc1c2=O	?	-83*	2.5µM*	0%	?	-26%
Cc1ccc(NC(=O)c2cccc(S(=O)(=O)N3CCCC3)c2)nc1	nt	6	8%	-4%	8%	-9%
CCOc1ccccc1CNC(=O)c1cc2oc3ccccc3c2n1CC	-3%	-70*	?	11%	-14%	-19%
FC(F)(F)c1cccc(NC(=S)Nc2cccc(NC(=S)Nc3cccc(C(F)(F)F)c3)n2)c1	-4%	?	10µM*	10%	-21%	?
Cc1ccc(NC(=O)c2nc(S(=O)(=O)Cc3ccccc3F)ncc2Cl)cc1	nt	nt	nt	-18%	nt	-21%
Cc1noc(C)c1NC(=O)N(C)C[C@H]1Oc2c(NS(=O)(=O)c3cn(C)cn3)cccc2C(=O)N([C@H](C)CO)C[C@@H]1C	nt	-5	13%	-1%	14%	i
COc1ccccc1CCC(=O)OCC(=O)c1c(N)n(CC(C)C)c(=O)n(C)c1=O	nt	-3	-14%	-12%	?	-1%
Cc1ccccc1CN1C(=O)C(O)(c2c[nH]c3ccccc23)c2cc(Cl)ccc21 (stereo not drawn)	nt	-93*	nt	-13%	-24%	-14%
O=C(Nc1nc(-c2cccs2)cs1)c1ccc(S(=O)(=O)N2CCCC2)cc1	-4%	-90*	?	?	10µM*	?
O=C(CN1CCN(S(=O)(=O)c2ccc(Br)cc2)CC1)c1ccc(O)c(O)c1	nt	-30	-1%	nt	-21%	nt
COc1ccc(-c2cc(C(=O)OCC(=O)N(C)C3CCS(=O)(=O)C3)c3ccccc3n2)cc1OC (stereo not drawn)	0%	-23	3.2µM*	?	-15%	-12%
O=C1N[C@@H](Cc2ccccc2)C(=O)N2[C@H]3Nc4ccccc4[C@@]3([C@]34C[C@H]5C(=O)N[C@@H](Cc6ccccc6)C(=O)N5[C@H]3Nc3ccccc34)C[C@@H]12	nt	nt	-24%	-26%	?	?
CCOP(=O)(OCC)OCC	nt	16	27%	-6%	-22%	-16%
Cn1nc(-c2ccc(C(=O)Nc3cccc(C(F)(F)F)c3)cc2)c2ccccc2c1=O	nt	-13	nt	-25%	22µM*	?
COCCN(C(=O)CCC(=O)Nc1nccs1)C(C(=O)NC(C)(C)C)c1ccc(C)cc1 (stereo not drawn)	nt	-74*	9%	-13%	-11%	-14%
Cc1ccc(CNC(=O)c2cc(C3CC3)nc3c2c(C)nn3-c2cccc(Cl)c2C)cc1	nt	-3	nt	-23%	-13%	-26%
Cc1ccc(S(=O)(=O)c2nc(-c3cccs3)oc2SCc2ccc(F)cc2)cc1	nt	-11	nt	-19%	5%	-9%
CC(=O)Nc1ccccc1C(=O)C(=O)Nc1ccc(C(=O)NCC2CCCO2)cc1 (stereo not drawn)	3%	-8	16%	-11%	-9%	-6%
CCN(CC)CCC(=O)N1C/C(=C/c2ccccc2)C(=O)/C(=C\c2ccccc2)C1	nt	-100*	?	?	3.5µM*	?
O=C(NCSc1ccccc1)c1ccccc1	nt	16	5%	-12%	37%	-22%
CC(=O)C(=Cc1ccc(Cl)cc1)C(=O)c1ccccc1	nt	36	nt	4%	28µM*	i
CCC(C)c1ccc(NC(=S)Nc2ccc(OC)c(OC)c2)cc1 (stereo not drawn)	-3%	-22	-9%	-27%	-19%	nt
Cn1ncc(SCc2ccccc2)c(Cl)c1=O	8%	-80*	-69%	-19%	?	-10%
SMILES	Giardia FBPA inh	HCMV antiviral	HCV inh	VACV Venus inh	FMDV inh	Vaccinia mCherry
O=C(CCl)c1ccc2c(c1)CCCC2	nt	nt	nt	-23%	nt	-17%
Cc1ccc(S(=O)(=O)CCC(=O)Nc2nc(-c3ccccn3)cs2)cc1	nt	?	13µM*	nt	?	nt
CCN(CC)C(=O)Cn1cc(C(=O)C2CC2)c2ccccc21	0%	?	0%	-7%	13%	-1%
CCCCOC(=O)Nc1ccc(S(=O)(=O)Nc2nc(C)cc(C)n2)cc1	0%	25	3%	-11%	50%	i
COc1ccc(C)cc1NC(=O)CSc1nc(=O)n(Cc2ccco2)c2c1CCC2	nt	-2	nt	-24%	?	-11%
Cc1ccccc1-c1coc2cc(O)ccc2c1=O	-6%	12	-11%	-3%	5%	-12%
COc1ccc(/C=N\NC(=O)c2ccccc2F)cc1COc1ccc(F)cc1F	-17%	-80*	?	-22%	-2%	-8%
CCc1cccc(CC)c1NC(=O)/C(C#N)=C/c1ccccc1C(F)(F)F	-4%	-103*	11µM*	?	25µM*	-18%
O=C(c1ccc([N+](=O)[O-])cc1)N1CCc2ccccc2C1	-4%	-68*	9%	-19%	5%	-3%
Cc1nc(Nc2nc(-c3ccccc3)cc(=O)[nH]2)nc2ccccc12	nt	52	8.9µM*	10µM*	-13%	10µM*
CCc1ccccc1NC(=O)c1ccc(Cn2nc(N3CCN(c4ccccc4)CC3)ccc2=O)o1	nt	-75*	nt	-20%	?	-28%
CCC(C)Nc1nc(N)c([N+](=O)[O-])c(Nc2cc(OC)ccc2OC)n1 (stereo not drawn)	-3%	?	?	-27%[7.34 µM]	?	-20%[7.34 µM]
CCC[C@H]1[C@@H](N(C)C)CC[C@@]23CCCN2C(=O)CCC[C@@H]13	nt	30	nt	nt	nt	nt
CC(C)n1nnnc1C1c2ccccc2C(=O)N1Cc1cccnc1 (stereo not drawn)	nt	-15	nt	-5%	-19%	-6%
Cc1ccc(N/C(N)=N/c2nc(CSc3nnc(C)s3)cc(=O)[nH]2)c(C)c1	-4%	-88*	-14%	?	-7%	-7%
CC1CCCCN1C(=O)C1CCN(c2nc(-c3ccccc3)nc3c2CCC3)CC1 (stereo not drawn)	-8%	?	4µM*	nt	?	nt
Cc1ccc(CNn2cn[nH]c2=S)cc1	nt	7	28%	nt	4%	nt
CC(=O)Oc1cccc2c1C(=O)c1c(OC(C)=O)cc(C(=O)O)cc1C2=O	?	-3	7.1µM*	33%	?	13%
Cc1c(NC(=O)/C(C#N)=C/c2ccc(-c3ccc(Cl)cc3)o2)c(=O)n(-c2ccccc2)n1C	0%	?	?	?	25µM*	?
O=C(/C=C/NNC(=O)c1ccccc1)c1ccc([N+](=O)[O-])cc1	-8%	-98*	3.5µM*	-19%	-10%	?
CCCCn1c2nc3ccccc3nc2c2c(=O)n(C(C)CC)cnc21 (stereo not drawn)	1%	-32	13%	nt	-16%	nt
